Measurements: the supplement of paper PMC8269313

The molecules below were run on 4T1 (assay: % inhibition of 4T1 cell number vs DMSO control; higher = stronger growth inhibition). Conditions: 1 µM; 3 days; substrate: Matrigel.
Summary of the method: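 In 96-well imaging plates whose edge wells went unused, 3000 4T1-H2B-GFP mouse breast cancer cells per well were seeded in 2% FBS medium onto plastic, denuded lung matrix, mCAF1 fibroblast-derived matrix, Matrigel (15 μg/mL) or 0.2% gelatin. Sixteen hours on, kinase inhibitors went in at 1 μM final for 3 days before formalin fixation, DAPI staining and imaging on an INCell Analyzer 2200. Counting of GFP-positive nuclei gave cell numbers, from which percent inhibition relative to control was derived.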

SMILES	% inhibition of 4T1 cell number
COc1ccc2c(c[n+](C)c3c4cc5c(cc4ccc23)OCO5)c1OC [Chelerythrine Chloride]	20%
O=[N+]([O-])/C=C/c1ccc2c(c1)OCO2 [Syk Inhibitor III]	-4.15%
O=S(=O)(c1c(O)c(Cl)cc(Cl)c1Cl)c1c(O)c(Cl)cc(Cl)c1Cl [p38 MAP Kinase Inhibitor IV]	-24.4%
COc1ccc2c(c1)/C(=C/c1cnc[nH]1)C(=O)N2	24.5%
COC(=O)[C@]1(O)C[C@@H]2O[C@@]1(C)n1c3ccccc3c3c4c(c5c6ccccc6n2c5c31)C(=O)NC4 [K-252a, Nocardiopsis sp.]	87.4%
O=C1NC(=O)c2c1c1c3ccccc3n3c1c1c2c2ccccc2n1[C@H]1CC[C@@H]3O1	30%
CC(C)(C)c1cc(C=C(C#N)C#N)cc(Br)c1O	46.6%
NC(=NN=Cc1ccc(-c2cccc([N+](=O)[O-])c2)o1)N[N+](=O)[O-] [ERK Inhibitor III]	24.7%

Same assay, conditions: 1 µM; 3 days; substrate: gelatin

SMILES	% inhibition of 4T1 cell number
COc1ccc2c(c[n+](C)c3c4cc5c(cc4ccc23)OCO5)c1OC [Chelerythrine Chloride]	-43%
O=[N+]([O-])/C=C/c1ccc2c(c1)OCO2 [Syk Inhibitor III]	-72.6%
O=S(=O)(c1c(O)c(Cl)cc(Cl)c1Cl)c1c(O)c(Cl)cc(Cl)c1Cl [p38 MAP Kinase Inhibitor IV]	7.41%
COc1ccc2c(c1)/C(=C/c1cnc[nH]1)C(=O)N2	50.7%
COC(=O)[C@]1(O)C[C@@H]2O[C@@]1(C)n1c3ccccc3c3c4c(c5c6ccccc6n2c5c31)C(=O)NC4 [K-252a, Nocardiopsis sp.]	91.8%
O=C1NC(=O)c2c1c1c3ccccc3n3c1c1c2c2ccccc2n1[C@H]1CC[C@@H]3O1	44.2%
CC(C)(C)c1cc(C=C(C#N)C#N)cc(Br)c1O	-2.78%
NC(=NN=Cc1ccc(-c2cccc([N+](=O)[O-])c2)o1)N[N+](=O)[O-] [ERK Inhibitor III]	24.5%

Same assay, conditions: 1 µM; 3 days; substrate: lung fibroblast-derived matrix

SMILES	% inhibition of 4T1 cell number
COc1ccc2c(c[n+](C)c3c4cc5c(cc4ccc23)OCO5)c1OC [Chelerythrine Chloride]	4.48%
O=[N+]([O-])/C=C/c1ccc2c(c1)OCO2 [Syk Inhibitor III]	-12.2%
O=S(=O)(c1c(O)c(Cl)cc(Cl)c1Cl)c1c(O)c(Cl)cc(Cl)c1Cl [p38 MAP Kinase Inhibitor IV]	-2.09%
COc1ccc2c(c1)/C(=C/c1cnc[nH]1)C(=O)N2	8.25%
COC(=O)[C@]1(O)C[C@@H]2O[C@@]1(C)n1c3ccccc3c3c4c(c5c6ccccc6n2c5c31)C(=O)NC4 [K-252a, Nocardiopsis sp.]	2.02%
O=C1NC(=O)c2c1c1c3ccccc3n3c1c1c2c2ccccc2n1[C@H]1CC[C@@H]3O1	-1.14%
CC(C)(C)c1cc(C=C(C#N)C#N)cc(Br)c1O	2.02%
NC(=NN=Cc1ccc(-c2cccc([N+](=O)[O-])c2)o1)N[N+](=O)[O-] [ERK Inhibitor III]	-2.29%

Same assay, conditions: 1 µM; 3 days; substrate: mCAF1 fibroblast-derived matrix

SMILES	% inhibition of 4T1 cell number
COc1ccc2c(c[n+](C)c3c4cc5c(cc4ccc23)OCO5)c1OC [Chelerythrine Chloride]	8.26%
O=[N+]([O-])/C=C/c1ccc2c(c1)OCO2 [Syk Inhibitor III]	-33.4%
O=S(=O)(c1c(O)c(Cl)cc(Cl)c1Cl)c1c(O)c(Cl)cc(Cl)c1Cl [p38 MAP Kinase Inhibitor IV]	31.2%
COc1ccc2c(c1)/C(=C/c1cnc[nH]1)C(=O)N2	17.6%
COC(=O)[C@]1(O)C[C@@H]2O[C@@]1(C)n1c3ccccc3c3c4c(c5c6ccccc6n2c5c31)C(=O)NC4 [K-252a, Nocardiopsis sp.]	98.1%
O=C1NC(=O)c2c1c1c3ccccc3n3c1c1c2c2ccccc2n1[C@H]1CC[C@@H]3O1	29.4%
CC(C)(C)c1cc(C=C(C#N)C#N)cc(Br)c1O	0.929%
NC(=NN=Cc1ccc(-c2cccc([N+](=O)[O-])c2)o1)N[N+](=O)[O-] [ERK Inhibitor III]	-12.4%

Same assay, conditions: 1 µM; 3 days; substrate: plastic

SMILES	% inhibition of 4T1 cell number
COc1ccc2c(c[n+](C)c3c4cc5c(cc4ccc23)OCO5)c1OC [Chelerythrine Chloride]	-4.98%
O=[N+]([O-])/C=C/c1ccc2c(c1)OCO2 [Syk Inhibitor III]	-19.4%
O=S(=O)(c1c(O)c(Cl)cc(Cl)c1Cl)c1c(O)c(Cl)cc(Cl)c1Cl [p38 MAP Kinase Inhibitor IV]	-30.3%
COc1ccc2c(c1)/C(=C/c1cnc[nH]1)C(=O)N2	17.3%
COC(=O)[C@]1(O)C[C@@H]2O[C@@]1(C)n1c3ccccc3c3c4c(c5c6ccccc6n2c5c31)C(=O)NC4 [K-252a, Nocardiopsis sp.]	91.5%
O=C1NC(=O)c2c1c1c3ccccc3n3c1c1c2c2ccccc2n1[C@H]1CC[C@@H]3O1	87.4%
CC(C)(C)c1cc(C=C(C#N)C#N)cc(Br)c1O	35.7%
NC(=NN=Cc1ccc(-c2cccc([N+](=O)[O-])c2)o1)N[N+](=O)[O-] [ERK Inhibitor III]	41.4%
